Measurements from the supplement of paper PMC13380429.

Test system: Vero E6 infected with SARS-CoV-2
Experiment: inhibition of SARS-CoV-2 cytopathic effect; higher = more antiviral protection, active = above 15
Conditions: 48 h

Measured: inhibition of SARS-CoV-2 cytopathic effect

Nc1ccncc1N [amifampridine]
inactive: 1 nM -1.81% | 8.33 nM -1.46% | 100 nM -2.67% | 833.33 nM -3.34% | 10000 nM -5.61%

CO[C@H]1/C=C/O[C@@]2(C)Oc3c(C)c(O)c4c(O)c(c(/C=N/N=C/N5CCCCC5)c(O)c4c3C2=O)NC(=O)/C(C)=C\C=C\[C@H](C)[C@H](O)[C@@H](C)[C@@H](O)[C@@H](C)[C@H](OC(C)=O)[C@@H]1C
inactive: 1 nM 5.27% | 8.33 nM 5.73% | 100 nM 6.01% | 833.33 nM 4.61% | 10000 nM 3.27%

COc1cccc(N2CCN(C3=Nc4c(F)cccc4[C@H](CC(=O)O)N3c3cc(C(F)(F)F)ccc3OC)CC2)c1 [letermovir]
inactive: 1 nM -1.18% | 8.33 nM 0.62% | 100 nM 0.16% | 833.33 nM 0.96% | 10000 nM 1.82%

NS(=O)(=O)OC[C@@H]1C[C@@H](n2ccc3c(N[C@H]4CCc5ccccc54)ncnc32)C[C@@H]1O [pevonedistat]
inactive: 1 nM 1.08% | 8.33 nM 1.45% | 100 nM 2.73% | 833.33 nM -1.35% | 10000 nM -9.75%

CCN1CCC(n2cc(CNc3cc(Cl)c4ncc(C#N)c(Nc5ccc(F)c(Cl)c5)c4c3)nn2)CC1 [cot-inhibitor-2]
inactive: 1 nM 0.26% | 8.33 nM -1.48% | 100 nM 0.28% | 833.33 nM -0.75% | 10000 nM 14%

O=C(O)CC/C=C\C[C@@H]1CO[C@H](c2ccccc2Cl)O[C@@H]1c1ccccc1O (racemic)
inactive: 1 nM 0.52% | 8.33 nM 1% | 100 nM -2.37% | 833.33 nM 0.59% | 10000 nM -2.08%

O=C(O)C(=O)Nc1cccc(-c2nnn[nH]2)c1 [acitazanolast]
inactive: 1 nM -1.24% | 8.33 nM -0.89% | 100 nM -0.76% | 833.33 nM -1.09% | 10000 nM -0.46%

C[C@H]1[C@H](OC(=O)CCC(=O)O)O[C@@H]2O[C@@]3(C)CC[C@H]4[C@H](C)CC[C@@H]1[C@@]24OO3 [artesunate]
inactive: 1 nM -1.31% | 8.33 nM -0.87% | 100 nM 1.57% | 833.33 nM -1.37% | 10000 nM -11.7%

O=C(O)C1CN(Cc2ccc(-c3nc4cc(Cc5ccccc5F)ccc4s3)c(F)c2)C1
inactive: 1 nM 1.34% | 8.33 nM 1.1% | 100 nM 2.02% | 833.33 nM 0.03% | 10000 nM 1.58%

CC(C)(C)n1nc(-c2cccc3ccccc23)c2c(N)ncnc21 [1-naphthyl-PP1]
inactive: 1 nM 0.05% | 8.33 nM 1.77% | 100 nM 1.73% | 833.33 nM 1.24% | 10000 nM -4.31%

CN(C)CC(c1ccc(O)cc1)C1(O)CCCCC1 (stereo not given) [desvenlafaxine]
inactive: 1 nM 1.5% | 8.33 nM 3.55% | 100 nM 4.53% | 833.33 nM 1.89% | 10000 nM 0.99%

CC(=O)Oc1ccccc1C(=O)Nc1ncc([N+](=O)[O-])s1 [nitazoxanide]
inactive: 1 nM 4.76% | 8.33 nM -3.73% | 100 nM -1.27% | 833.33 nM -0.63% | 10000 nM 8.82%

CC(C)(CO)CCCCCCC(C)(C)CO [gemcadiol]
inactive: 1 nM -2.86% | 8.33 nM -2.01% | 100 nM -1.65% | 833.33 nM -2.84% | 10000 nM -2.43%

C[N@+]1(CC2CC2)CC[C@]23c4c5ccc(O)c4O[C@H]2C(=O)CC[C@@]3(O)[C@H]1C5 [methylnaltrexone]
inactive: 1 nM 1.92% | 8.33 nM -0.19% | 100 nM 1.95% | 833.33 nM 1.11% | 10000 nM 1.64%

CN(C(=O)CN(CCO)CC(=O)N(C)C(C)(C)Cc1ccccc1)C(C)(C)Cc1ccccc1 [oxethazaine]
inactive: 1 nM -2.13% | 8.33 nM -0.95% | 100 nM 0.87% | 833.33 nM -0.57% | 10000 nM -13.9%

C=C[C@H]1CN2CC[C@H]1CC2C(OC(=O)OCC)c1ccnc2ccc(OC)cc12 (stereo in doubt) [quinine-ethyl-carbonate]
inactive: 1 nM 0.47% | 8.33 nM 2.1% | 100 nM 0.07% | 833.33 nM 6.66% | 10000 nM 5.77%

Cc1cn([C@H]2C[C@H](N=[N+]=[N-])[C@@H](CO)O2)c(=O)[nH]c1=O [zidovudine]
inactive: 1 nM 3.53% | 8.33 nM 3.15% | 100 nM 6.14% | 833.33 nM 2.68% | 10000 nM -0.41%

CC[C@@](C)(Nc1ccnc(-c2c[nH]c3ncccc23)n1)C(=O)NCC(F)(F)F [decernotinib]
inactive: 1 nM -1.03% | 8.33 nM 0.41% | 100 nM -0.04% | 833.33 nM 1.86% | 10000 nM 2.32%

CCOc1cc([C@@H](CS(C)(=O)=O)N2C(=O)c3cccc(NC(C)=O)c3C2=O)ccc1OC [apremilast]
inactive: 1 nM 2.28% | 8.33 nM -0.67% | 100 nM 1.6% | 833.33 nM -0.47% | 10000 nM -2.14%

CC[C@H]1CN2CCc3cc(OC)c(OC)cc3[C@@H]2C[C@@H]1C[C@H]1NCCc2cc(OC)c(OC)cc21 [emetine]
active: 100 nM 36.2%
inactive: 1 nM 1.59% | 8.33 nM 2.17% | 833.33 nM 11.6% | 10000 nM -11.1%

Cc1ccc([N+](=O)[O-])cc1S(=O)(=O)N(C)/N=C/c1cnc2ccc(Br)cn12
inactive: 1 nM 0.29% | 8.33 nM -0.13% | 100 nM -5.92% | 833.33 nM -16.5% | 10000 nM -5.86%

CSc1ccc([C@H]2CN3CCC[C@H]3c3ccccc32)cc1 (racemic)
inactive: 1 nM 3.1% | 8.33 nM 1.05% | 100 nM 2.84% | 833.33 nM 3.32% | 10000 nM 1.44%

COc1ccccc1C(=O)Nc1cccc(NC(=O)c2cccc(C)c2)c1
inactive: 1 nM 1.89% | 8.33 nM 2.12% | 100 nM 2.82% | 833.33 nM 0.39% | 10000 nM 1.77%

CN1c2ccccc2C(=O)N2CCc3c([nH]c4ccccc34)C21 (stereo in doubt) [evodiamine]
inactive: 1 nM 0.51% | 8.33 nM 2.11% | 100 nM 2.14% | 833.33 nM 4.34% | 10000 nM 2.33%

N#Cc1ccncn1 [4-pyrimidinecarbonitrile]
inactive: 1 nM 3.43% | 8.33 nM 1.7% | 100 nM 4.16% | 833.33 nM 0.49% | 10000 nM -3.8%

CCCCN(CCCC)CC(O)c1cc(Cl)cc2c1-c1ccc(Cl)cc1/C2=C/c1ccc(Cl)cc1 (stereo not given) [lumefantrine]
inactive: 1 nM -1.1% | 8.33 nM 3.13% | 100 nM 2.25% | 833.33 nM 0.99% | 10000 nM -1.35%
